# Assay outcomes: PubChem, The Scripps Research Institute Molecular Screening Center
# TEAD-YAP inh: TEAD-YAP interaction inhibition | 640,000 compounds, 1.4% hits | inhibition, % at 9.12 µM | HEK-TIYL cells, TEAD-Gal4/YAP UAS-luciferase luminescence; in the data active = inhibition above about 32%;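 note: 0% = median of test compound wells and 100% = reference inhibitor wells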
# MITF inh: human MITF inhibition, primary screen. AlphaScreen MITF homodimerization, bead proximity signal. inhibition, % at 2.6 µM. 650,000 compounds, 0.91% hits. AID 1259374; in the data active = inhibition above about 50%;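 note: 0% = vehicle wells with protein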
# GPR151 ag: human GPR151 activation; Q8TDV0; PathHunter beta-arrestin GPR151 cells, luminescence; activation, % at 11.2 µM; 650,000 compounds, 1% hits; AID 1508602; in the data active = activation above about 4.9%;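 note: 0% = median of compound wells and 100% = cells with positive control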
# FBW7 activator: human FBW7 E3 ligase activation, primary screen; Q969H0; AlphaScreen FBW7–phospho-cyclin E peptide binding, activator screen; normalized activity (activation), % at 26.1 µM; 650,000 compounds, 0.13% hits; in the data active = normalized activity above about 1.9%;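 note: purified mutant Fbw7 with reduced substrate affinity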
# Starred values were filed as active, the others as inactive. Sampled rows, rich in hits. Any-hit rate of the full collection: about 3.4%.
SMILES,TEAD-YAP inh,MITF inh,GPR151 ag,FBW7 activator
O=C(O)c1ccc(NC2=C/C(=N/S(=O)(=O)c3ccccc3)c3ccccc3C2=O)cc1,0,9,-3,0
O=C(Nc1ccc(N2CCOCC2)cc1)c1cccc(Cl)n1,60*,12,-11,0
Cc1cccc(C)c1NC(=O)C1c2cccc[n+]2CC(=O)N1CCO (configuration not stated),-1,-11,1,0
CCC(Sc1ccccc1C(=O)O)C(=O)O (configuration not stated),11,11,0,0
CCOCCCNC(=S)N1CCC(NC(=O)c2ccc(C)cc2)CC1,-1,1,1,0
CCOC(=O)c1ccc(Nc2ccc([N+](=O)[O-])c3nonc23)cc1,2,12,2,1.9*
Cc1ccc(CNc2nc3ccccc3s2)s1,66*,0,1,0
O=C(O)c1n[nH]c2c1CCCC2,-8,5,-1,0
Cc1cc(NC(=O)CSc2nc3ccccc3c(=O)n2NC(=O)c2ccccc2)n[nH]1,47*,-3,-4,0
COc1ccc(-c2nc(N)c3cc(OC)c(OC)cc3n2)cc1,-2,-5,-1,0
CC(=O)c1cccc(-c2nc(NCCN(C(C)C)C(C)C)c3ncn(-c4ccsc4)c3n2)c1,49*,3,-1,0
COc1ccc(CCNC(=O)Nc2ccccc2)cc1,-12,10,1,0
Oc1ccc(-c2cnn3c(NCc4cccs4)ccnc23)cc1,82*,-29,-1,0
COCCCN=C1NN=C(c2cc(C)n(Cc3ccco3)c2C)CS1,46*,-2,1,0
COc1cc(CC(=O)N2CCC3(CC2)OCc2ccccc2O3)cc(OC)c1OC,38*,6,1,0
CC(=O)NCCNCc1c(C(=O)N2CCc3ccccc3C2)nc2ccc(Cl)cn12,-5,-4,1,0
O=C(CCl)NCc1ccc2[nH]c3c(c2c1)CCCC3,34*,15,2,0
Cc1ccc(Nc2nc(-c3c(C)nc4ncccn34)cs2)cc1,60*,9,-1,0
CC(C)(C)c1cc(/C=C(\C#N)C(N)=S)cc(C(C)(C)C)c1O,47*,-2,3,0
Cc1cc(OCCNCCN)ccc1C(C)C,4,-7,-1,0
CC(C)CCNC(=O)c1cc(S(=O)(=O)N2CC(C)CC(C)C2)ccc1Sc1cccc(Cl)c1 (configuration not stated),7,12,-1,0
N/C(=N\OC(=O)c1ccccc1Cl)c1ncon1,20,5,0,0
CCOc1ccc(Nc2nc(NCc3ccccc3)c3ccccc3n2)cc1,33*,1,3,0
COc1cc(NS(=O)(=O)c2ccc(NC(C)=O)cc2)c(OC)cc1Cl,52*,6,0,0
CCOc1ccc(NC(=O)C2CCN(c3nc4ccc(OCC)cc4s3)CC2)cc1,12,-3,1,0
SMILES,TEAD-YAP inh,MITF inh,GPR151 ag,FBW7 activator
CC(=O)Nc1ccccc1NC(=O)C/C(C)=N/NC(=O)c1ccncc1,-5,6,1,0
COc1ccccc1/C=C/C(=O)Nc1ccc2[nH]ncc2c1,35*,-5,0,0
CCOC(=O)/C(C(C)=O)=C(\C=C\N(C)C)N(C)C,14,1,1,0
CCCCc1ccc(-c2nc(Nc3cc(Sc4ccc(F)cc4)cc([N+](=O)[O-])c3)c3ccccc3n2)cc1,57*,10,1,0
COc1ccc(OC)c(NS(=O)(=O)c2ccc3[nH]c4c(c3c2)CCCC4)c1,35*,-2,2,0
CC(C)C(c1nnnn1Cc1ccc(F)cc1)N1CCN(C2CCCC2)CC1 (configuration not stated),4,17,-1,0
COc1cc([C@@H]2c3cc4c(cc3C(OC3O[C@@H]5COC(C)O[C@H]5[C@H](O)[C@H]3O)C3COC(=O)[C@@H]32)OCO4)cc(OC)c1O (some centres not stated),-26,8,0,0
